About 83,000 compounds went through this panel and 20% of them were active in at least one assay; those are over-represented in the sample as a whole.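 How to read the values: 0–100, growth inhibition (40 = 60% inhibited); 0, no net growth; -100 to 0, cell death (-40 = 40% of starting cells died; -100 = all dead).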 Activity calls are given as the source filed them. Rule for the calls: active = growth percent below 10; inactive = the rest.
How the values were obtained:
Assay in all cases: NCI-60 one-dose screen, 48 h (100 = growth as untreated, 0 = no growth, -100 = all killed)
HCT-15 colon = conditions: 10 µM unless noted
SNB-75 CNS = conditions: 10 µM unless noted
SNB-19 CNS = conditions: 10 µM unless noted
U251 CNS = conditions: 10 µM unless noted
PC-3 prostate = conditions: 10 µM unless noted
SK-MEL-5 melanoma = conditions: 10 µM unless noted
UACC-62 melanoma = conditions: 10 µM unless noted
LOX IMVI melanoma = conditions: 10 µM unless noted
SK-MEL-28 melanoma = conditions: 10 µM unless noted
SK-MEL-2 melanoma = conditions: 10 µM unless noted
EKVX NSCLC = conditions: 10 µM unless noted
SN12C renal = conditions: 10 µM unless noted
UO-31 renal = conditions: 10 µM unless noted
TK-10 renal = conditions: 10 µM unless noted
ACHN renal = conditions: 10 µM unless noted
CAKI-1 renal = conditions: 10 µM unless noted
A498 renal = conditions: 10 µM
HL-60(TB) leukemia = conditions: 10 µM unless noted
CCRF-CEM leukemia = conditions: 10 µM unless noted
HT29 colon = conditions: 10 µM unless noted

Measured: growth

O=C(N/N=C\c1ccc(N(CCCl)CCCl)cc1Cl)c1cccnc1
inactive: HCT-15 colon 79.9% | SNB-75 CNS 86.6% | SNB-19 CNS 89% | U251 CNS 65.2% | PC-3 prostate 92.9% | SK-MEL-5 melanoma 72.6% | LOX IMVI melanoma 87.1% | SK-MEL-28 melanoma 98.5% | SK-MEL-2 melanoma 27.2% | EKVX NSCLC 103% | SN12C renal 79.2% | UO-31 renal 88% | ACHN renal 98.5% | CAKI-1 renal 69.3% | HL-60(TB) leukemia 91.8% | CCRF-CEM leukemia 74.8%
active: UACC-62 melanoma -40.4% | TK-10 renal 6.39% | A498 renal -93.6%

C/C1=C/C(=O)O[C@@H]2C[C@@H](CC[C@H](C)/C=C\C=C\CC1)O[C@@](O)([C@@H]1CSC(=O)N1CO)C2
active: HT29 colon 8.8% | SNB-75 CNS -41.5% | U251 CNS 5.44% | LOX IMVI melanoma 7.38% | SK-MEL-28 melanoma -31.7% | EKVX NSCLC 6.56% | UO-31 renal -83.5% | TK-10 renal -39.1% | CAKI-1 renal -48.3% | A498 renal -46.2%
inactive: HCT-15 colon 46.6% | SK-MEL-5 melanoma 29.5% | UACC-62 melanoma 29.2% | SN12C renal 47.8% | ACHN renal 10.6% | HL-60(TB) leukemia 28.2% | CCRF-CEM leukemia 11.1%

O=C1C=C2C(=CCOC2O)O1 (stereo unspecified)
inactive: SNB-19 CNS 84.1% | U251 CNS 74.8% | PC-3 prostate 33.9% | SK-MEL-5 melanoma 78.7% | SK-MEL-28 melanoma 37.7% | SK-MEL-2 melanoma 10.4% | EKVX NSCLC 103% | SN12C renal 35.1% | A498 renal 107%
active: HCT-15 colon -8.81% | HT29 colon -24.3% | UACC-62 melanoma -14.2% | LOX IMVI melanoma 1.42% | UO-31 renal -11.6% | TK-10 renal -37.2% | ACHN renal -18.7% | CAKI-1 renal -13.2%

C1CCC([PH+](C2CCCCC2)C2CCCCC2[PH+](C2CCCCC2)C2CCCCC2)CC1.[Au].[CH-]1CCCCC1CC1CCCC[N-]1 (stereo unspecified)
active: HCT-15 colon -36.9% | HT29 colon 1.89% | SNB-19 CNS -89% | U251 CNS -78.1% | PC-3 prostate -22.2% | SK-MEL-5 melanoma -99.8% | UACC-62 melanoma -71% | SK-MEL-28 melanoma -70.5% | SK-MEL-2 melanoma -55.7% | EKVX NSCLC -61.9% | SN12C renal -32% | UO-31 renal -81.4% | TK-10 renal -43.4% | ACHN renal -72.5% | CAKI-1 renal -31.3% | A498 renal -91.6% | HL-60(TB) leukemia -32.3% | CCRF-CEM leukemia -12.5%

Fc1ccc(N2COOC3(OOC2)C2CC4CC(C2)CC3C4)cc1
inactive: HCT-15 colon 88.6% | HT29 colon 102% | SNB-19 CNS 95.5% | U251 CNS 97.1% | PC-3 prostate 90.4% | SK-MEL-5 melanoma 101% | UACC-62 melanoma 76.5% | SK-MEL-28 melanoma 100% | SK-MEL-2 melanoma 88.8% | EKVX NSCLC 79.4% | SN12C renal 101% | TK-10 renal 93% | ACHN renal 59.7% | CAKI-1 renal 26% | A498 renal 90.1% | HL-60(TB) leukemia 74% | CCRF-CEM leukemia 94.2%
active: LOX IMVI melanoma -82.2% | UO-31 renal -74.9%

O=C1C(N2CC2)=C(N2CC2)C(=O)C(N2CC2)=C1N1CC1
active: HCT-15 colon 2.19% | HT29 colon 2.38% | SNB-75 CNS -52.6% | U251 CNS -63.6% | PC-3 prostate 7.53% | SK-MEL-5 melanoma -76.7% | UACC-62 melanoma -84.6% | LOX IMVI melanoma -61.5% | SK-MEL-28 melanoma -51.8% | SK-MEL-2 melanoma -24.2% | UO-31 renal -56.2% | TK-10 renal 2.35% | ACHN renal -45.9% | CAKI-1 renal 7.04% | A498 renal -75.4%
inactive: EKVX NSCLC 22.9% | HL-60(TB) leukemia 21.8% | CCRF-CEM leukemia 39.2%

Nc1nnnc2nc[nH]c12
active: UACC-62 melanoma -50.9% | LOX IMVI melanoma 6.61% | SK-MEL-2 melanoma -16.8% | EKVX NSCLC 8.89% | UO-31 renal 3.57% | ACHN renal 2.18% | CAKI-1 renal -11.1% | CCRF-CEM leukemia 0.72%
inactive: HCT-15 colon 20.9% | HT29 colon 38.4% | SNB-75 CNS 45.8% | U251 CNS 19.4% | PC-3 prostate 11.5% | SK-MEL-5 melanoma 33.8% | SK-MEL-28 melanoma 14.8% | SN12C renal 10.9% | TK-10 renal 33.3% | A498 renal 12.7%

Cc1ccc(N2COOC3(OOC2)C2CC4CC(C2)CC3C4)cc1
inactive: HCT-15 colon 96.6% | HT29 colon 97.5% | SNB-19 CNS 106% | U251 CNS 96.1% | PC-3 prostate 93.5% | SK-MEL-5 melanoma 90.5% | UACC-62 melanoma 109% | SK-MEL-28 melanoma 103% | SK-MEL-2 melanoma 104% | EKVX NSCLC 93% | SN12C renal 106% | UO-31 renal 20.7% | TK-10 renal 98.7% | ACHN renal 97.7% | CAKI-1 renal 53.7% | A498 renal 88.4% | HL-60(TB) leukemia 66.6% | CCRF-CEM leukemia 107%
active: LOX IMVI melanoma -61.6%

Clc1cccc(NCOOC2(OOCNc3cccc(Cl)c3)CCCCC2)c1
inactive: HCT-15 colon 70.2% | HT29 colon 74.5% | SNB-19 CNS 90.2% | U251 CNS 61.4% | PC-3 prostate 77.6% | SK-MEL-5 melanoma 71.4% | UACC-62 melanoma 34.3% | SK-MEL-28 melanoma 100% | SK-MEL-2 melanoma 80.8% | EKVX NSCLC 55.1% | SN12C renal 91.9% | TK-10 renal 86.3% | ACHN renal 38.8% | CAKI-1 renal 12.3% | A498 renal 61% | HL-60(TB) leukemia 39.1% | CCRF-CEM leukemia 36.7%
active: LOX IMVI melanoma -86.1% | UO-31 renal -73.7%

COc1ccc(C/C(C)=C(\c2ccc(OCCN3CCOCC3)cc2)c2ccc(OC(=O)Cc3ccccc3)cc2)cc1
active: HCT-15 colon -23.7% | HT29 colon -89.7% | U251 CNS -97.3% | PC-3 prostate -1% | SK-MEL-5 melanoma -91.9% | UACC-62 melanoma -87.7% | LOX IMVI melanoma -94.1% | SK-MEL-28 melanoma -80.6% | SK-MEL-2 melanoma -80.6% | SN12C renal -73.7% | UO-31 renal -84.6% | TK-10 renal -46.1% | ACHN renal -3.31% | CAKI-1 renal 7.71% | A498 renal -90.5% | HL-60(TB) leukemia -59.3% | CCRF-CEM leukemia -13.7%
inactive: SNB-19 CNS 13.8% | EKVX NSCLC 17.9%

NC(=O)C(Br)c1ccccc1 (stereo unspecified)
active: CAKI-1 renal -46%
inactive: HCT-15 colon 58% | HT29 colon 86.2% | SNB-19 CNS 90.6% | U251 CNS 86.8% | PC-3 prostate 94.3% | SK-MEL-5 melanoma 82.9% | UACC-62 melanoma 88% | LOX IMVI melanoma 56.8% | SK-MEL-28 melanoma 97.2% | SK-MEL-2 melanoma 83.9% | EKVX NSCLC 109% | SN12C renal 88.7% | UO-31 renal 102% | TK-10 renal 91.2% | A498 renal 87.4% | HL-60(TB) leukemia 97.7% | CCRF-CEM leukemia 60.6%

COc1ccc(C2=N[C@@H](Cc3ccccc3)C(=O)Nc3ccsc32)cc1
active: SK-MEL-2 melanoma -4.24% | HL-60(TB) leukemia 8.11%
inactive: HCT-15 colon 34.7% | HT29 colon 17.9% | SNB-19 CNS 69.8% | U251 CNS 42.7% | PC-3 prostate 59.1% | SK-MEL-5 melanoma 34.9% | UACC-62 melanoma 16.9% | LOX IMVI melanoma 47.6% | SK-MEL-28 melanoma 54.5% | SN12C renal 54.3% | UO-31 renal 57% | TK-10 renal 70.3% | CAKI-1 renal 50.7% | A498 renal 35.8% | CCRF-CEM leukemia 32.1%

CC1=C(O)[C@@](C)(CCCCC[C@H](C)CCCCc2ccc(O)cc2)OOC1=O
inactive: HCT-15 colon 98.3% | HT29 colon 105% | SNB-19 CNS 101% | U251 CNS 92.8% | PC-3 prostate 75.4% | SK-MEL-5 melanoma 102% | UACC-62 melanoma 79.2% | LOX IMVI melanoma 69.8% | SK-MEL-28 melanoma 114% | EKVX NSCLC 95.4% | SN12C renal 88.5% | UO-31 renal 68.8% | TK-10 renal 129% | ACHN renal 97.5% | CAKI-1 renal 80.6% | A498 renal 119% | HL-60(TB) leukemia 84.4%

COC(=O)CCC1=C(C)c2cc3[n-]c(cc4nc(cc5[n-]c(cc1n2)c(CCC(=O)OC)c5C)C=C4C)cc3C.[Cd+2]
active: SK-MEL-5 melanoma -7.46%
inactive: HCT-15 colon 35.5% | HT29 colon 28.8% | SNB-19 CNS 73.9% | U251 CNS 61% | PC-3 prostate 33.9% | UACC-62 melanoma 24.1% | LOX IMVI melanoma 44.3% | SK-MEL-28 melanoma 68.8% | SK-MEL-2 melanoma 32.4% | EKVX NSCLC 62.2% | SN12C renal 71.2% | UO-31 renal 71.7% | TK-10 renal 33.4% | ACHN renal 67.9% | CAKI-1 renal 63.3% | A498 renal 34.4%

C=CCCCCCCCCC(=O)[O-].C=CCCCCCCCCC(=O)[O-].[Zn+2]
inactive: HCT-15 colon 101% | HT29 colon 105% | SNB-75 CNS 103% | U251 CNS 89% | PC-3 prostate 85.7% | SK-MEL-5 melanoma 113% | UACC-62 melanoma 99.4% | LOX IMVI melanoma 90.5% | SK-MEL-28 melanoma 104% | SK-MEL-2 melanoma 111% | EKVX NSCLC 98.7% | SN12C renal 101% | TK-10 renal 115% | ACHN renal 101% | CAKI-1 renal 90% | A498 renal 92.7% | HL-60(TB) leukemia 95.1% | CCRF-CEM leukemia 104%

Clc1cccc(N2COOC3(OOC2)C2CC4CC(C2)CC3C4)c1
active: LOX IMVI melanoma -63.4% | UO-31 renal -89.6% | CCRF-CEM leukemia -32.7%
inactive: HCT-15 colon 94.6% | HT29 colon 85.2% | SNB-19 CNS 101% | U251 CNS 35.8% | PC-3 prostate 74.8% | SK-MEL-5 melanoma 86.5% | UACC-62 melanoma 93.3% | SK-MEL-28 melanoma 114% | SK-MEL-2 melanoma 98.3% | EKVX NSCLC 94.2% | SN12C renal 76% | TK-10 renal 40.9% | ACHN renal 62.1% | CAKI-1 renal 76.4% | A498 renal 110% | HL-60(TB) leukemia 20.2%

COc1cc([C@@H]2c3cc4c(cc3[C@H](OC(C)=O)[C@H]3COC(=O)[C@@H]23)OCO4)cc(OC)c1OC
active: HT29 colon 1.62% | SNB-75 CNS 4.62% | U251 CNS 8.16% | SK-MEL-5 melanoma -20.9% | A498 renal -15.7% | HL-60(TB) leukemia -1.71%
inactive: HCT-15 colon 11.8% | PC-3 prostate 15% | UACC-62 melanoma 18.5% | LOX IMVI melanoma 27.3% | SK-MEL-28 melanoma 48.6% | SK-MEL-2 melanoma 40.2% | EKVX NSCLC 33.1% | UO-31 renal 38.9% | TK-10 renal 41.8% | ACHN renal 29.8% | CCRF-CEM leukemia 22.6%

From PubChem BioAssay (NCI)
